Measurements: PubChem BioAssay
Inconclusive results are not listed. Active and inactive are the calls of the source. Unless noted, cut-off not given; nearly all actives show AC50 up to about 26 µM.

Assays:
[1] = modulation of C. elegans fzo-1 (AID 1259413; call rule not given here;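 further: fzo-1 mutant C. elegans worms in liquid wells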); settings: C. elegans fzo-1 modulator screen, mean read-out; stronger effect = higher value
[2] = EMT-state selective cytotoxicity in co-culture – imaging, PC-3E GFP, TEM4-18 mCherry, primary screen (AID 1345086;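 active means compounds killing one labelled cell type while sparing the other, by normalised counts and ratio limits, not self-fluorescent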;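 on all read-outs here: cells exposed to compound for 72 h before imaging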;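 on red/green cell ratio (normalised): normalised mesenchymal count divided by normalised epithelial count so high means epithelial killing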); settings: PC-3E GFP / TEM4-18 mCherry co-culture, imaging cell counts, at 1 µM; for red/green cell ratio (normalised): actives lie on both sides, counts scaled to control wells, 1 = unselective
[3] = viability loss in pontine glioma line – cell-based, SU-DIPG-XVII, MIPE5.0, CellTiter-Glo, qHTS, dose response (AID 1347060); settings: CellTiter-Glo ATP luminescence
[4] = viability loss in pontine glioma line – cell-based, JHH-DIPG-1, MIPE4.0, CellTiter-Glo, qHTS, dose response (AID 1347062; cut-off not given, nearly all actives have AC50 up to about 27 µM); settings: JHH-DIPG-1 viability, CellTiter-Glo ATP luminescence
[5] = viability loss in pontine glioma line – cell-based, SU-DIPG-IV, MIPE4.0, CellTiter-Glo, qHTS, dose response (AID 1347063; cut-off not given, nearly all actives have AC50 up to about 30 µM;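 further: compound exposure lasted 48 hours before the viability readout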); settings: CellTiter-Glo ATP luminescence
[6] = viability loss in pontine glioma line – cell-based, SU-DIPG-XIII, MIPE5.0, CellTiter-Glo, qHTS, dose response (AID 1347064; cut-off not given, nearly all actives have AC50 up to about 23 µM); settings: CellTiter-Glo ATP luminescence
[7] = viability loss in pontine glioma line – cell-based, SU-DIPG-XIII, MIPE4.0, CellTiter-Glo, qHTS, dose response (AID 1347061; cut-off not given, nearly all actives have AC50 up to about 37 µM;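 further: cells exposed to compound for 48 hours before readout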); settings: CellTiter-Glo ATP luminescence
[8] = measured here: epithelial PC-3E GFP cell survival
[9] = measured here: mesenchymal TEM4-18 mCherry cell survival

Compound | mean signal [1] | red/green cell ratio (normalised) [2] | normalised cell number [2, 8] | normalised cell number [2, 9] | outcome [3] | outcome [4] | outcome [5] | outcome [6] | AC50 [7] | outcome [7] | AC50 [5]
CCCOc1ccc(C(=O)OCCN(CC)CC)cc1N | 287 (active) | 1.08 (inactive) | 1.2 | 1.3 | inactive | inactive | inactive | inactive |  |  | 
CN1CCC(=C2c3ccccc3CCc3sccc32)CC1 | 277 (inactive) | 0.85 (inactive) | 1.11 | 0.94 | inactive |  |  |  | 16.6 µM (active) |  | 
Nc1[nH]c(=O)ncc1F | 243 (inactive) | 1.01 (inactive) | 0.89 | 0.9 | inactive |  |  | inactive |  |  | 
COC1=C(OC)C(=O)C(CCCCCCCCCCO)=C(C)C1=O | 254 (inactive) | 0.83 (inactive) | 1.18 | 0.98 | inactive |  |  |  |  |  | 
COc1cc(OC)c(C(=O)CCCN2CCCC2)c(OC)c1 | 255 (inactive) | 0.81 (inactive) | 1.24 | 1 | inactive | inactive | inactive | inactive |  | inactive | 
Cn1c(NCCN(CCO)CCCc2ccc([N+](=O)[O-])cc2)cc(=O)n(C)c1=O | 242 (inactive) |  |  |  | inactive |  |  | inactive |  |  | 20.9 µM (active)
